{
  "source": "PubChem BioAssay",
  "note": "The source made the active and inactive calls.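 How the source made its calls: active means calcium signal rise more than 3 SD above the low-dose agonist control mean, in both duplicate plates and the primary screen; inactive means the rest.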",
  "data": [
    {"test": "nonspecific potentiation of DAMGO calcium response – cell-based, HEK293 mu-opioid receptor line, counter-screen for TRPC4 allosteric potentiator project, confirmation (AID 449724);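 further: HEK293 cells carrying mu-opioid receptor only with no TRPC4 channel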", "details": "HEK293 mu-opioid receptor cells, Fluo-4 calcium flux, at 10 µM, compound added before EC20 DAMGO stimulus", "values": [
      {"compound": "CN1CCN(S(=O)(=O)c2ccc(Br)c3ccccc23)CC1", "outcome": "inactive"},
      {"compound": "CC(C)(C)C(=O)NCCCc1nc2ccccc2n1CCCOc1ccc(Cl)cc1", "outcome": "inactive"},
      {"compound": "CCN(CC)c1ccc(CNc2nc3ccccc3n2CCN2CCCCC2)cc1", "outcome": "inactive"},
      {"compound": "O=[N+]([O-])c1ccc(S(=O)(=O)NCCCc2ccccc2)cc1", "outcome": "inactive"},
      {"compound": "CC(=O)c1ccc(OCC(O)CN2CCN(S(=O)(=O)c3c(C)cc(C)cc3C)CC2)cc1", "note": "(stereo unspecified)", "outcome": "inactive"},
      {"compound": "CC(=O)c1ccc(N2CCN(c3ccc(S(=O)(=O)NCCCN(C)C)cc3[N+](=O)[O-])CC2)cc1", "outcome": "inactive"},
      {"compound": "C=CCn1c(SCCN2CCCCC2)nc2c1c(=O)[nH]c(=O)n2C", "outcome": "inactive"},
      {"compound": "CCCN(C(=O)COC(=O)C12CCC(=O)N1c1ccccc1S2)c1c(N)n(Cc2ccccc2)c(=O)[nH]c1=O", "note": "(stereo unspecified)", "outcome": "inactive"},
      {"compound": "Cc1cc(C(=O)CN2C(=O)C(=O)N(CC(C)C)C2=O)c(C)n1-c1ccccc1F", "outcome": "inactive"},
      {"compound": "C/C(=N\\NC(=O)COc1ccc(C)cc1C(C)C)c1ccc(-n2ccnc2)cc1", "outcome": "inactive"},
      {"compound": "COc1cc(/C=C2\\C(=O)ON=C2c2ccccc2)cc(Cl)c1O", "outcome": "inactive"},
      {"compound": "CN(CC(=O)Nc1ccc(F)cc1)C(=O)COC(=O)C1CCN(c2ccc(C(F)(F)F)cn2)CC1", "outcome": "inactive"},
      {"compound": "CCCN(CCC)CCCNC(=O)c1cc2c(=O)n(C)c3ccccc3c2n1C", "outcome": "inactive"},
      {"compound": "COc1ccccc1CC(=O)N1CCN(S(=O)(=O)c2ccccc2)CC1", "outcome": "inactive"},
      {"compound": "O=C(COc1ccccc1)NC1CCCCCCC1", "outcome": "inactive"},
      {"compound": "O=C(CC1C(=O)NCCN1C(=O)Nc1ccccc1)Nc1cc(Cl)cc(Cl)c1", "note": "(stereo unspecified)", "outcome": "inactive"}
    ]}
  ]
}
